# Results filed as inconclusive are left out. Unmarked numbers belong to inactive results. Active and inactive are the calls of the source. Calls come from the whole dose curve; as a rule, active = well fitted curve in the direction sought with a large enough effect; inconclusive = small, poorly fitted or top-dose-only effect, or another doubt; inactive = no such curve, though single readings can be large or run the other way.
# Experiment: qHTS for Inhibitors of Bloom's syndrome helicase (BLM): Thiazole Orange DNA Binding Counterscreen for SAR.
# Conditions: fluorescence; Potency: Thiazole orange DNA displacement; series mostly up to 57.1 µM; activity change, negative = displacement: at the top concentration
# From the text: Human RecQ DNA helicases participate in maintenance of genome stability and DNA repair. While other types of helicases have been explored as targets for drug development, members of the RecQ family have remained less well characterized. Mutations of the Bloom helicase gene have been associated with the rare human genetic disease called Bloom syndrome. […] Moreover, identified inhibitors can be used in cells and animal models to examine the consequences of inhibition on the survival of cancer cells where it has been shown that BLM plays an important role.
# A fluorescence-based, biochemical assay in 1536 well format was developed to evaluate inhibition of BLM DNA unwinding activity. This assay was used to screen the MLPCN library. The resulting compounds were subjected to orthogonal and secondary biochemical assays to triage the initial hits, to classify compounds based on mode of action and to derive structure activity relationships (SARs) of candidate effectors. The Thiazole Orange (ThO) DNA binding (TO-binding) is used to eliminate inhibitors that operate via nonspecific DNA binding. This displacement assay is miniaturized for a 1536-well format and utilizes a ThO dye bound to unlabeled DNA. Inactivation or no significant activity is the desired outcome for this assay.
# NIH Chemical Genomics Center [NCGC]
# NIH Molecular Libraries Probe Centers Network [MLPCN]
# Assay Submitter (PI): Opher Gileadi, Structural Genomics Consortium, University of Oxford, UK
# Compounds were added to a 4 uL mixture of 50 nM DNA and 100 nM ThO via pintool transfer. The fluorescence signal (excitation 480 nm, emission 530 nm) was measured after 15 min incubation at room temperature using the ViewLux CCD imager.
Structure (SMILES),"activity change, negative = displacement",Potency
CC(=O)c1cccc(NC(=O)Nc2nnc(-c3ccncc3)s2)c1,218%,–
N#Cc1cccc(NC(=O)Nc2nnc(-c3ccncc3)s2)c1,26.6%,–
O=C(Nc1nnc(-c2ccncc2)s1)Nc1ccc(Cl)c2ccccc12,-7.44%,–
O=C(Nc1ccc2sccc2c1)Nc1nnc(-c2ccncc2)s1,5.03%,–
O=C(Nc1ccc(-n2ccnc2)c(F)c1)Nc1nnc(-c2ccncc2)s1,-6.18%,–
O=C(Nc1cccc(C(F)(F)F)c1)Nc1nnc(-c2ccncc2)s1,48.7%,–
O=C(Nc1ccc(Br)c(Br)c1)Nc1nnc(-c2cccnc2)s1,89.9%,–
O=C(Nc1ccc2c(c1)OCO2)Nc1nnc(-c2ccncc2)s1,-28.2%,–
O=C(Nc1ccc(-c2nc3ccccc3[nH]2)cc1)Nc1ccc2c(c1)CCCO2,91.4%,–
O=c1c(Nc2ccc(Br)c(Br)c2)c(Nc2nnc(-c3ccncc3)s2)c1=O,–,10.2 µM (active)
COc1ccccc1CNC(=O)Nc1nnc(-c2ccncc2)s1,1.57%,–
O=C(Nc1ccc(Cl)c(Cl)c1)Nc1ncc(-c2ccncc2)s1,126%,–
O=C(Nc1ccc(F)c(C(F)(F)F)c1)Nc1nnc(C2CCCCC2)s1,56.4%,–
CC(C)(C)c1ccc(-c2nnc(NC(=O)Nc3ccc4ccccc4c3)s2)cc1,12.2%,–
O=C(Nc1ccc2ccccc2c1)Nc1nnc(-c2ccc(Cl)cc2Cl)s1,95.4%,–
Cc1ccccc1-c1nnc(NC(=O)Nc2ccc3ccccc3c2)s1,70.1%,–
O=C(Nc1ccc(-n2cncn2)c(C(F)(F)F)c1)Nc1nnc(-c2ccncc2)s1,264%,–
N#Cc1cc(NC(=O)Nc2nnc(-c3ccncc3)s2)ccc1Cl,-24%,–
Cc1cc(NC(=O)Nc2nnc(C3CCCCC3)s2)ccc1F,4.58%,–
O=C(Nc1ccc2c(c1)OCCO2)Nc1nnc(-c2ccncc2)s1,88%,–

Structure (SMILES),"activity change, negative = displacement",Potency
O=C(Nc1ccc(Cl)c(Cl)c1)Nc1nnc(C2CCCCC2)s1,46.9%,–
O=C(Nc1nnc(-c2ccncc2)s1)Nc1ccc(Cl)cc1F,61.6%,–
N#Cc1ccc(NC(=O)Nc2nnc(-c3ccncc3)s2)cc1,62.4%,–
Cc1cc(NC(=O)Nc2nnc(-c3cccnc3)s2)ccc1F,-2.21%,–
O=C(Nc1ccc2ccccc2c1)Nc1nnc(-c2ccc(O)cc2)s1,62.3%,–
O=C(Nc1ccc(Cl)c(C(F)(F)F)c1)Nc1nnc(-c2ccncc2)s1,13.6%,–
c1ccc2[nH]c(Nc3nnc(-c4ccncc4)s3)nc2c1,-17.6%,–
COc1ccc(OC)c(-c2nnc(NC(=O)Nc3ccc4ccccc4c3)s2)c1,37.6%,–
O=C(Nc1cccc(C(=O)O)c1)Nc1nnc(-c2ccncc2)s1,18.2%,–
O=C(Nc1ccc(F)c(F)c1)Nc1nnc(-c2ccncc2)s1,3.39%,–
O=C(Nc1ccc(-c2nc3ccccc3[nH]2)cc1)Nc1ccc2occc2c1,32.4%,–
CC(C)(C)NC(=O)Nc1nnc(-c2ccncc2)s1,7.57%,–
O=C(Nc1ccc(Cl)c([N+](=O)[O-])c1)Nc1cccc(-c2ccncc2)n1,-18.5%,–
O=C(Nc1ccc2ccccc2c1)Nc1nnc(-c2ccccc2)s1,93%,–
O=C(Nc1ccc(Br)c(Br)c1)Nc1cccc(-c2ccncc2)n1,15.3%,–
Cc1cc(NC(=O)Nc2cccc(-c3ccncc3)n2)ccc1F,-8.74%,–
O=C(Nc1ccc(Cl)c(Cl)c1)N1CCN(c2ccncc2)CC1,4.41%,–
O=C(Nc1ccc2ccccc2c1)Nc1cccc(-c2ccncc2)n1,1.01%,–
O=C(Nc1ccc(Cl)c(Cl)c1)Nc1nnc(N2CCNCC2)s1,-21.8%,–
Cc1ccc(-c2nnc(NC(=O)Nc3ccc4ccccc4c3)s2)cc1,18.5%,–
